A selection: hits, their analogues and other compounds. The true share with any hit is near 1.5%.
ANO1 activ: activators or potentiators of mouse TMEM16A chloride channel. Q8BHY3. HEK293 TMEM16A/YFP-H148Q/I152L, iodide quench fluorescence; stronger effect = lower value. B-score at 10 µM. 340,000 compounds, 0.3% hits. AID 623877;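 active = fluorescence-ratio B-score plate-corrected deviation score at least 3 library SD below zero, with starting fluorescence score within 5 deviations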;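 also: channel opened by trigger with iodide after compound preincubation; score built on the fluorescence ratio of max minus min over baseline; more negative score means more quench and so TMEM16A activation or potentiation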
DAGLB inhibitor: diacylglycerol lipase beta (human) inhibition | inhibition, % at 5.17 µM | AID 504411 | 340,000 compounds, 0.059% hits | HEK293T DAGLB membrane lysate, EnzChek fluorogenic substrate; in the data active = inhibition above about 34%;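 also: 0% = enzyme with vehicle and 100% = wells lacking enzyme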
Target sequence (Q8NCG7 whole entry, looked up): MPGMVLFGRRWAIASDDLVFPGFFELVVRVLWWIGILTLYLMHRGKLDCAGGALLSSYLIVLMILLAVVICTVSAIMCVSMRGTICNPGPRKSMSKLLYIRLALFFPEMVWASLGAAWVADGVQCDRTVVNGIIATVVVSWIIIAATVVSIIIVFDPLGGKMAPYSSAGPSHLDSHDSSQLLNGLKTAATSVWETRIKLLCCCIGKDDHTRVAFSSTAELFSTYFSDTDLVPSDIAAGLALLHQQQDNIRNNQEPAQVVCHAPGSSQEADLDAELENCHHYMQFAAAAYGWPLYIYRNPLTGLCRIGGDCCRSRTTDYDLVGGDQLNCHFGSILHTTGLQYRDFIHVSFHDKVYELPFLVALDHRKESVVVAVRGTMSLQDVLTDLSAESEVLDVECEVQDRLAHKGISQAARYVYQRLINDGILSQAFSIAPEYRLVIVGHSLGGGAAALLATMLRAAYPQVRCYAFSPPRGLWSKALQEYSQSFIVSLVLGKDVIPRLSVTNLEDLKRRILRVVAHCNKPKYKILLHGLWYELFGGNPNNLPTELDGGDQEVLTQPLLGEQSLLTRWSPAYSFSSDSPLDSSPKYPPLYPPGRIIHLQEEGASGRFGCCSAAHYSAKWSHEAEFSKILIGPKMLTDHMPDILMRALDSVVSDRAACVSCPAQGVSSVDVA
ABCB6 inh MLPCN: human ABCB6 transporter inhibition. AID 602162. Q9NP58. K562-ABCB6 porphyrin accumulation, flow cytometry, 1 h; stronger effect = lower value. 360,000 compounds, 0.19% hits. fluorescence ratio to DMSO, % at 10 µM;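 active = fluorescence ratio to DMSO below 75%, the collection mean minus 3 SD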;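 also: signal is porphyrin accumulated inside mitochondria; 100% equals median channel fluorescence of DMSO control wells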
hiPSC survival: increases survival of single human iPS cells. hiPSC single-cell survival, ATPlite luminescence; 100% = ROCK inhibitor wells, 0% = DMSO. survival enhancement, % at 20 µM. 360,000 compounds, 0.044% hits; in the data active = survival enhancement above about 18%;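 also: cells exposed to compounds for 16 hours before the ATP read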
ANO1 block: blocks the mouse calcium-activated chloride channel TMEM16A; Q8BHY3; HEK293 TMEM16A/YFP iodide influx fluorescence, ionomycin; normalized B-score (activity score, 25-100; higher = stronger inhibition) at 10 µM; 310,000 compounds, 1.2% hits; AID 588511;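 active = ratio plate-corrected score three or more library SD toward inhibition, starting fluorescence score within five deviations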;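 also: score derived from kinetic fluorescence span divided by baseline fluorescence per well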
* marks the source's active call; other numbers are inactive results; i = inactive; x = no result shown.

SMILES	ANO1 activ	DAGLB inhibitor	ABCB6 inh MLPCN	hiPSC survival	ANO1 block
COc1ccc(-c2cc(=O)oc3c(C)c(OC(C)C(=O)N4C[C@H]5C[C@@H](C4)c4cccc(=O)n4C5)ccc23)cc1 (stereo partly drawn)	i	1	102	0	i
CCCc1nc2ccc(Br)cc2c(=O)n1-c1ccc([N+](=O)[O-])c(C(F)(F)F)c1	i	-7	102	2	100*
CCCCn1c(O)c(C(CC)=Nc2ccc(OC)cc2OC)c(=O)[nH]c1=O	i	5	101	-1	25*
CC(=NCCN1CCOCC1)c1c(O)n(Cc2ccccc2)c(=O)[nH]c1=O	i	-1	99	-1	i
COc1cc(C=NNC(=S)Nc2ccc(S(=O)(=O)N3CCCCC3)cc2)cc(OC)c1OC	x	0	93	2	x
CCCCn1c(O)c(C(CC)=NC(C)c2ccccc2)c(=O)[nH]c1=O (stereo not drawn)	i	3	99	0	i
Oc1c(Br)cc(Br)cc1Oc1ccc(Br)cc1Br	x	x	x	x	100*
COc1ccc(-n2c(-c3ccc(C)cc3)nc3ccccc3c2=O)cc1	-4.9*	-3	98	1	i
Cc1ccc2c(c1)CC1(CN2C)C(=O)NC(=O)N(c2cc(C)ccc2C)C1=O (stereo not drawn)	i	-1	98	-1	25*
N[C@@H](Cc1c[nH]c2ccccc12)c1nnc(SCc2ccccc2)o1	i	4	98	-2	i
CC(=O)N1CCC2(CC1)CC(=O)c1cc(OCC(=O)N3CCC4(CC3)OCCO4)ccc1O2	i	-1	96	0	i
COc1cccc(C(c2nnnn2Cc2ccccc2)N2CCC3(CC2)C(=O)NCN3c2ccccc2)c1OC (stereo not drawn)	x	x	94	0	x
C[N+]1(C)[C@@H]2CC(OC(=O)[C@H](CO)c3ccccc3)C[C@H]1[C@@H]1O[C@@H]12 (stereo partly drawn)	i	2	101	3	i
CC1(C)C(=O)C=C[C@]2(C)[C@H]3CC[C@@]4(C)[C@H](c5ccoc5)OC(=O)[C@H]5O[C@]54[C@]3(C)[C@H](O)C[C@@H]12	x	x	x	x	i
C=C(C=O)CC1CC(O)[C@]2(C)OC3CC4OC5C[C@]6(C)O[C@]7(C)CCC8OC9C[C@]%10(C)OC%11C(C)=CC(=O)OC%11CC%10OC9C[C@@H](C)C8OC7CC6O[C@]5(C)CC5OC5C4OC3CC2O1 (stereo partly drawn)	-8*	5	98	40*	i
CC/C(=C(\c1ccccc1)c1ccc(OCCN(C)C)cc1)c1ccccc1	i	3	100	0	100*
O=C(O)[C@H]1C[C@@H]1[C@H](NP(=O)(c1ccccc1)c1ccccc1)c1ccccc1	i	3	103	-2	i
COc1ccc(CN2C(=O)C(CC(=O)NCc3ccco3)CC(C(=O)N(C)C)=C2C)cc1 (stereo not drawn)	x	4	98	-2	x
COC(=O)C1=C(c2ccc(OCc3ccccc3)c(F)c2)C[C@@H]2CC[C@H]1N2C	x	4	103	1	x
O=C1NCN(c2ccccc2)C12CCN(C(c1ccccc1OC(F)(F)F)c1nnnn1-c1ccc3c(c1)OCCO3)CC2 (stereo not drawn)	x	x	93	3	x
CCc1nc2ccc(Br)cc2c(=O)n1-c1ccccc1C(F)(F)F	i	0	97	-3	i
CCN(CC)S(=O)(=O)c1ccc(NN=C(C#N)C#N)cc1	i	10	97	-2	100*
COc1ccc(OCC(=O)N2CCN(Cc3ccc(SC)cc3)CC2)cc1	i	2	101	0	100*
C=C1C(C)C2C(Cc3ccccc3)NC(=O)C23OC(=O)/C=C/C(O)CCCC(C)C/C=C/C3C1O (stereo not drawn)	i	1	87	30*	x
Cc1ccc(S(=O)(=O)N2Cc3cc(-c4ccccc4)ccc3-n3nncc3C2)cc1	x	x	95	1	x
SMILES	ANO1 activ	DAGLB inhibitor	ABCB6 inh MLPCN	hiPSC survival	ANO1 block
CCOC(=O)NC1CCc2cc(OC)c(OC)c(OC)c2-c2ccc(OC)c(=O)cc21 (stereo not drawn)	i	0	99	2	x
CC(C)n1c(O)c(C2c3cc(Cl)ccc3Oc3[nH]c(=O)n(C(C)C)c(=O)c32)c(=O)[nH]c1=O (stereo not drawn)	i	15	97	26*	x
CCCCn1c(=O)c(C(=O)Nc2cnccn2)c(O)c2ccccc21	x	0	95	-2	100*
c1ccc2c(c1)[IH]c1ccccc1-2	-5.8*	0	92	-4	x
COc1ccc(Cn2c(O)c(C=NCCCn3ccnc3)c(=O)[nH]c2=O)cc1	i	3	105	18*	i
Cc1cc(C)n(-c2ccc(NN=C(C#N)C#N)cc2)n1	i	7	93	0	i
N[C@@H](Cc1c[nH]c2ccccc12)c1nnc(SCc2ccc(Cl)cc2)o1	i	0	71*	2	i
CC1=C[C@@H]2c3cccc4[nH]cc(c34)C[C@H]2N(C)C1	-14*	-3	146	2	i
CCC1(c2ccc(C)cc2)C(=O)NC(=S)NC1=O	x	x	100	1	x
CC(C)(C)c1cc([N+](=O)[O-])cc(C(C)(C)C)c1O	x	x	x	x	100*
NC(N)=N/N=C/c1cn(-c2ccccc2)nc1-c1cccs1	i	4	103	-1	100*
CCOc1cccc(CNCCc2c(C)[nH]c3ccc(OC(F)(F)F)cc23)c1O	i	-2	90	0	100*
COc1ccccc1-c1cc(NC(C)=O)c2ncc(-c3ccccc3)n2c1	x	x	94	5	x
CCCC[N+]1(C)[C@@H]2CC(OC(=O)[C@H](CO)c3ccccc3)C[C@H]1[C@@H]1O[C@@H]12 (stereo partly drawn)	-10*	2	104	-5	i
CCC1C=CC=CC[C@H](C)[C@@H](O)[C@](C)(O)C(=O)[C@@H](C)[C@H](O)[C@@H](C)C(=O)[C@H](C)[C@@H](O)[C@H](C)C=CC(=O)OC2[C@@H](C)C(CC1)OC1(CC[C@@H](C)C(C[C@H](C)O)O1)[C@@H]2C (stereo partly drawn)	x	x	x	x	25*
c1ccc2c(c1)-c1cccc3cccc-2c13	i	-7	101	3	i
NC(=O)c1cc([N+](=O)[O-])cc([N+](=O)[O-])c1	i	2	95	-2	x
CNCC[C@@H](Oc1ccc(C(F)(F)F)cc1)c1ccccc1	i	3	96	-4	i
Cc1[nH]c2ccc(OC(F)(F)F)cc2c1CCNCc1ccc(Cl)cc1	i	0	97	-1	i
CSc1ccc(C(=O)C2CCCN(Cc3cnc(SC)nc3)C2)cc1 (stereo not drawn)	i	-3	89	0	25*
CC1=C2[C@H]3OC(=O)[C@@H](C)[C@@H]3CC[C@@]2(C)C=CC1=O	i	-1	100	2	i

Assay outcomes from PubChem.
